TrxR1 substrate = rat thioredoxin reductase 1 substrate activity. 390,000 tested, 0.01% active. purified TrxR1 substrate turnover, NADPH consumption readout. O89049. Potency, µM (top dose mostly 114 µM). AID 588456; note: nearly all actives have a fitted effect of over 50% in size
Target sequence (O89049 whole entry, looked up): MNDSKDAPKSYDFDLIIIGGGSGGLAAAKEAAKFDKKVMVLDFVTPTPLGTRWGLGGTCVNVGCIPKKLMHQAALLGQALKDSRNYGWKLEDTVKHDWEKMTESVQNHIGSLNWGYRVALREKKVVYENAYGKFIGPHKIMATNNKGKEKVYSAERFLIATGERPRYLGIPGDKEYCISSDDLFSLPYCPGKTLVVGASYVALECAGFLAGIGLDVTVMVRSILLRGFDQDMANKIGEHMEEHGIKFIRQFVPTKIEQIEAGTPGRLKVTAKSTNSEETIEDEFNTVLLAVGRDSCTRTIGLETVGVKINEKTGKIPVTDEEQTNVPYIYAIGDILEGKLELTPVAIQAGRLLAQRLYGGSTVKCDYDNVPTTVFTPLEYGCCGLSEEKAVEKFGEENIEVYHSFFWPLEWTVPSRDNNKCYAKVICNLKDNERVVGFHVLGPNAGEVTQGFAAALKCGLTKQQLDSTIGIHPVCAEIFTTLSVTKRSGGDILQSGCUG
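Rat TrxR1, dispensed at 90 nM, was prereduced with 400 uM NADPH (final) for 5 min at ~22 deg C, then incubated with compound 15 min before 400 uM selenite. A first-read NADPH fluorescence drop versus no-compound background flagged substrates.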
PKM2 act = increases activity of human pyruvate kinase M2 | AID 1631 | 260,000 tested, 0.34% active | Potency, µM (highest dose often 57.5 µM), actives largely listed as activators | purified PKM2, Kinase-Glo ATP luminescence, activation; response scale: 0% is enzyme alone, no compound | P14618; note: nearly all actives have a fitted effect of over 55% in size
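ATP formation by purified human PK-M2, quantified via coupled luciferase luminescence after 1 h at room temperature with 0.1 mM ADP and 0.5 mM PEP final.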
GLS inh = blocks human kidney-isoform glutaminase activity | AID 624170 | Potency, µM (series often up to 45.5 µM), hits mostly inhibitors | 410,000 tested, 0.21% active | GLS enzymatic activity, qHTS titration | O94925
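Compounds were pin-transferred onto hKGA, after which L-glutamine (1 mM solution) and a detection mix of glutamate oxidase, HRP and Amplex Red were added. Initial and 30 min RT fluorescence reads were collected.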
TrxR1 inh = blocks rat thioredoxin reductase 1; O89049; recombinant rTrxR1, NADPH fluorescence consumption, selenite substrate; Potency, µM (doses to about 114 µM), actives largely listed as inhibitors; 390,000 tested, 1% active; note: nearly all actives have a fitted effect of over 65% in size
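Rat TrxR1 (90 nM in the dispensed reagent) was pre-reduced with 400 uM NADPH for 5 min at room temperature, then incubated with compound for 15 min. After 400 uM selenite was added, NADPH fluorescence (Ex 340/Em 450 nm) was followed for 8 min.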
LDHA block = inhibitors of human lactate dehydrogenase A | P00338 | purified LDHA, NADH/diaphorase-resazurin fluorescence; hits give low values | activity change, % (values are at about 110 or 230 µM) | 480,000 tested, 0.15% active | AID 1347041; in the data active = activity change below about -30%; inconclusive = mostly about -25% to -30%
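Human LDH5 at 2 nM final in Tris HCl pH 7.4 with 0.06 mM NADH and 0.2 mM pyruvate, reacted 5 minutes at room temperature. Remaining NADH coupled via diaphorase/resazurin; resorufin fluorescence read at 0 and 20 minutes, normalized to enzyme-free and DMSO wells.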
IDH1 R132H inh = human IDH1 R132H inhibition; 390,000 tested, 0.093% active; IDH1-R132H enzyme, NADPH consumption, diaphorase/resazurin fluorescence; Potency, µM (series often up to 76.6 µM), actives largely listed as inhibitors; note: nearly all actives have a fitted effect of over 65% in size
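IDH1-R132H (0.5 ug/mL dispensed) in pH 7.5 Tris buffer was preincubated 30 min with compound, then given a substrate mix of 0.016 mM NADPH and 2 mM alpha-KG for 80 min at room temperature; remaining NADPH was read by diaphorase/resazurin fluorescence.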
Numbers stand for hits; i = inactive; ? = inconclusive; nt = not tested or not shown; ! = not active in a repeat; [ ] = dose if it differs, or a comment. This is a sample that favours compounds with a hit; in the whole collection about 1.4% have one here. Unless noted, calls come from the whole dose curve; as a rule, active = well fitted curve in the direction sought with a large enough effect; inconclusive = small, poorly fitted or top-dose-only effect, or another doubt; inactive = no such curve, though single readings can be large; an effect the other way counts as inactive or inconclusive.

SMILES	TrxR1 substrate	PKM2 act	GLS inh	TrxR1 inh	LDHA block	IDH1 R132H inh
CCOC(=O)N(C)OC(=O)Nc1ccc(Cl)c(Cl)c1	i	i	?	16µM	i	i
CCCn1nc(C(=O)Nc2nc(C)cs2)c2ccccc2c1=O	nt	nt	nt	nt	i	nt
O=S(=O)(c1ccc(-c2csc(Nc3ccc(F)cc3)n2)cc1)N1CCCCC1	nt	nt	nt	nt	i	nt
Cc1ccc(-c2cc(C(=O)N3CCOC(C)C3)n[nH]2)s1 (stereo not given)	nt	nt	nt	nt	i	nt
COc1ccccc1C(C)NCC(=O)c1c(C)[nH]c2ccccc12 (stereo not given)	i	nt	nt	20µM	i	nt
COC(=O)c1ccc(OC(=O)/C=C/c2ccco2)cc1	i	i	i	i	i	i
Cc1ccc(CNC(=O)NC(=O)C(F)(F)F)cc1	nt	nt	nt	nt	i	nt
O=C1CNC(=O)/C1=C/c1ccc(Br)cc1	i[11.4 µM]	i	i	i[11.4 µM]	i	i
COc1ccc2cc(CNc3ccc(C)cc3)c(=O)n(CC(=O)Nc3ccc(C)cc3Cl)c2c1	i	nt	12.6µM	i	i	i
Cc1ccc(C2C(C#N)=C(N)Oc3cc(N)ccc32)cc1 (stereo not given)	i	i[11.5 µM]	i	i	i	i
CC1(C)c2ccccc2N2CC(=O)NC21/C=C/c1ccco1 (stereo not given)	i	?	i	?	i	i
COc1ccccc1C(=O)Nc1ccc2oc(-c3cccc(F)c3)nc2c1	nt	nt	nt	nt	i	nt
NC(=N\N=Cc1ccco1)/C(N)=N/N=Cc1ccco1	?	nt	?	79µM	i	i
CCOc1ccc(N2C(=O)CC(N3CCN(c4ccc([N+](=O)[O-])cc4)CC3)C2=O)cc1 (stereo not given)	i	i	i	25.1µM	i	i
Cc1ccc([N+](=O)[O-])c(OCCn2cnc3ccccc32)c1	i	8.9µM	i	i	i	i
CCn1c(-n2nc(C)cc2C)nc2c1c(=O)n(Cc1ccc(F)cc1)c(=O)n2C	nt	nt	nt	nt	i	nt
N#Cc1ccc2c(=O)n(-c3ccccc3)sc2c1	nt	nt	?	nt	i	i
Cc1[nH]c2ccccc2c1C(=O)COc1cccc2ccccc12	nt	nt	nt	nt	i	nt
COc1ccccc1C1=NC(c2ccccc2)CN1c1ccccc1 (stereo not given)	i	nt	i	22.4µM	i	i
Cc1occc1C(=O)Nc1nc(CC(=O)Nc2ccc3c(c2)Cc2ccccc2-3)cs1	nt	nt	nt	nt	i	nt
Cc1noc2nc(-c3ccccc3F)cc(C(=O)NCc3ccccc3F)c12	nt	nt	nt	nt	i	nt
O=C(NN=Cc1ccc([N+](=O)[O-])cc1)c1ccncc1	i[2.29 µM]	nt	i	i[2.29 µM]	i	i
O=[N+]([O-])c1ccc(/C=N/Nc2ccc(C(F)(F)F)cn2)cc1	nt	nt	nt	nt	i	nt
O=c1c2ccccc2sn1-c1ccccc1	i	i	4.5µM	i	?	i
COc1cc(CCc2ccccc2)c(C(=O)O)c(O)c1C/C=C(/C)CCC=C(C)C	i	nt	i	i	-38	i
SMILES	TrxR1 substrate	PKM2 act	GLS inh	TrxR1 inh	LDHA block	IDH1 R132H inh
CCN(CC)c1ccc(/C=C/C(=O)c2cccnc2)cc1	i	nt	i	i	i	i
CCCS(=O)(=O)c1nc(S(=O)(=O)c2ccc(C)cc2)c(NCc2ccccn2)s1	i	i	i	20µM	i	i
O=S(NCc1ccco1)C12CC3CC(CC(C3)C1)C2 (stereo not given)	i	i	i	35.5µM	i	i
CC(=O)N(C)c1ccc(NC(=S)NC(=O)/C=C/c2ccco2)cc1	i	nt	i	35µM	i	i
CCN(CC)c1ccc(C=Nc2ccccc2)c(O)c1	i	i	i	i	i	i
O=C1N(c2ccccc2)C[C@@H]2C[C@@H](c3cccs3)N3CCC[C@@]123	i	i	i	20µM	i	i
CN(CCc1noc(COc2cccc(F)c2)n1)C(=O)c1ccccc1C(F)(F)F	nt	nt	nt	nt	i	nt
CCC(=O)OCOc1ccc(/C=C2/CCC(CN(C)C)C2=O)cc1 (stereo not given)	i	nt	?	1.1µM	i	i
Cc1cccc(OCCOc2ccccc2C=C(C#N)C#N)c1	i	i	i	2.8µM	i	i
O=C(Oc1ccc(N(C(=O)c2ccncc2)S(=O)(=O)c2ccc(Cl)cc2)cc1)c1ccncc1	i	i	i	?	i	i
O=S(=O)(c1ccccc1)N1CCN(S(=O)(=O)c2ccccc2)CC1	i	nt	nt	i	i	nt
COc1ccc2cc(CNc3ccc(C)cc3)c(=O)n(CC(=O)Nc3cccc(Cl)c3C)c2c1	i	nt	i	i	i	i
CC(C)Cc1ccc(C(C)CC2=CCC(CN(C)C)C2=O)cc1 (stereo not given)	i	nt	i	45µM	i	?
Cc1cc(NC(=O)CCS(=O)(=O)c2nc(-c3ccccc3)cc(C(F)(F)F)n2)no1	i	i	i	17.8µM	i	i
CCOc1ccc(S(=O)(=O)N2CCc3cc(OC)c(OC)cc3C2)cc1	i	16µM	i	i	i	i
C1=Cc2ccccc2/C1=C\c1cc[cH-]c1.[Fe+2].c1cc[cH-]c1	i	nt	nt	3.2µM	i	nt
C=C(C)CSc1cc(C)c(C#N)c2nc3ccccc3n12	i	?	i	11µM	i	i
Clc1ccc2c(c1)C(c1ccccc1)=Nc1ccc(Cl)cc1C(c1ccccc1)=N2	nt	nt	nt	nt	i	nt
O=C(NC1CCCCC1)C(c1ccco1)N(C(=O)c1csnn1)c1ccccc1 (stereo not given)	i	nt	i	i	i	i
CCOC(=O)CSc1nnc(-c2ccoc2C)n1-c1ccc(OCC)cc1	i	39.8µM	i	i	i	i
O=C(CSc1nc2ccccc2n1Cc1ccccc1Cl)N/N=C/c1ccccc1C(=O)O	i	25.1µM	i	i	i	i
O=C1CN(CC(=O)Nc2cccc3ncccc23)CCN1	nt	nt	nt	nt	i	nt
c1csc(CSc2nnc3sc4ccccc4n23)c1	i	15.8µM	i	i	i	i
Cc1cccc(Nc2nnc(-c3cc4ccc(O)cc4oc3=O)s2)c1	nt	nt	nt	nt	i	nt
O=C1CC(Nc2ccccc2)C(=O)N1c1ccc(N2CCOCC2)cc1 (stereo not given)	i	i	i	i	i	i
CCCCn1c(N)c(C(=S)NC(=O)CC(C)(C)C)c(=O)n(C)c1=O	i	i	i	39.8µM	i	i
O=C(O)c1ccc(N2Cc3ccccc3C2)cc1O	i	i	4µM	?	i	i
CCC1Sc2ccc(S(=O)(=O)CCC(=O)Nc3ccccc3Cl)cc2NC1=O (stereo not given)	i	nt	i	i	i	i
Cc1cc(NCCCCO)n2c(nc3ccccc32)c1C#N	i	i	i	i	i	i
CCOC(=O)c1ccc2ncc(C(=O)OCC)c(NCCCOC(=O)c3cccnc3)c2c1	nt	nt	nt	nt	i	nt
